ATXN viability = Viability Counterscreen for Primary qHTS for Inhibitors of ATXN expression; AID 651635, 2014; S2 cells (HEK-293 line with an ATXN2-luciferase reporter) viability, CellTiter-Fluor protease fluorescence, 24 h; 0.49% of 400,000 active; Potency, µM (titrated, usually from 56.7 µM), usual class: cytotoxic; note: nearly all actives have a fitted effect of over 40% in size
HT1080 IDH1KD tx = qHTS for induction of synthetic lethality in tumor cells producing 2HG: qHTS for the HT-1080-IDH1KD cell line; AID 686971, 2013; Potency, µM (top dose mostly 46.1 µM), for the others: at the highest dose activity, negative = toxicity, hits mostly cytotoxic; HT-1080 IDH1 knockdown viability, ATP luminescence, 48 h; 2% of 360,000 active;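 note: 0% = DMSO wells and -100% = cell-free medium wells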
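Viability of IDH1-knockdown HT-1080 fibrosarcoma cells was assessed by CellTiter-Glo after 48 h at 37 °C with titrated compound; concentration-effect curves were classified by fit quality and response size.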
KB-V1 MDR tox = qHTS assay for MDR1-selective chemotherapeutics: Primary screen using the drug-selected MDR subline cells KB-V1 | AID 1347076, 2019 | 3.4% of 400,000 active | Potency, µM (highest dose often 46.1 µM), hits mostly cytotoxic | KB-V1 MDR cells viability, CellTiter-Glo, 72 h; note: % is set by controls: 0 for no effect and ±100 for the full control effect; nearly all actives have a fitted effect of over 60% in size
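KB-V1 MDR subline cells in DMEM (phenol-red free, 10% FBS) exposed to compounds in qHTS concentration series for 72 h at 37 degrees C. Viability read by CellTiter-Glo luminescence; concentration-effect curves fitted after normalization and correction.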
HT1080-NT tox = qHTS for induction of synthetic lethality in tumor cells producing 2HG: qHTS for the HT-1080-NT fibrosarcoma cell line; HT-1080-NT fibrosarcoma viability, CellTiter-Glo ATP luminescence, 48 h; Potency, µM (series often up to 46.1 µM), for inactives: at the top dose activity, negative = less viability, most hits filed as cytotoxic; 1.6% of 360,000 active; AID 686970, 2013;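 note: NT is the 2HG producing partner of a matched IDH1 knockdown line; 0% = DMSO-treated cells and -100% = media-only wells without cells; nearly all actives have a fitted effect of over 55% in size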
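Viability of the 2HG-overproducing fibrosarcoma line after 48 hours of compound exposure at 37 degrees C was determined by luminescence with CellTiter-Glo, and concentration-effect curves were then fitted and categorized.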
KB-3-1 cytotox = qHTS assay for MDR1-selective chemotherapeutics: Primary screen using the parental adenocarcinoma cell KB-3-1 | KB-3-1 viability, CellTiter-Glo ATP luminescence, 72 h | 1.4% of 400,000 active | Potency, µM (doses to about 46.1 µM), most hits filed as cytotoxic; note: % is set by controls: 0 for no effect and ±100 for the full control effect; nearly all actives have a fitted effect of over 60% in size
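Cytotoxicity in the drug-sensitive parental line KB-3-1 was scored as loss of CellTiter-Glo luminescence following 72 h incubation with compound. Values come from curve fitting of normalized concentration-response data.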
ATXN2 expr inh = Primary qHTS for Inhibitors of ATXN expression; Potency, µM (top dose mostly 57 µM), without a hit: at the top dose activity change, negative = inhibition, actives largely listed as inhibitors; AID 1745845, 2022; HEK-293 ATXN2-luciferase reporter, luminescence, 24 h; 0.72% of 360,000 active; note: % is set by controls: 0 for no effect and ±100 for the full control effect; nearly all actives have a fitted effect of over 55% in size
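qHTS (up to 57 uM final) was run with 24 h compound exposure of reporter cells at 37 °C. Each well was multiplexed: SteadyGlo luminescence measured ATXN2-luciferase expression after a fluorogenic Gly-Phe-AFC viability readout (25 uM final).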
* marks the source's active call; other numbers are inactive results; i = inactive; ? = inconclusive; / = no result given; ! = not active in a repeat; [ ] = another dose, or the depositor's remark. An excerpt weighted towards active compounds, which were near 6.2% of everything screened. Calls come from the whole dose curve; as a rule, active = well fitted curve in the direction sought with a large enough effect; inconclusive = small, poorly fitted or top-dose-only effect, or another doubt; inactive = no such curve, though single readings can be large; an effect the other way counts as inactive or inconclusive. Potency is the fitted concentration of half-maximal effect.

SMILES	ATXN viability	HT1080 IDH1KD tx	KB-V1 MDR tox	HT1080-NT tox	KB-3-1 cytotox	ATXN2 expr inh
CC12CCC(=O)C=C1CCC1C2C(O)CC2(C)C(c3csc(N)n3)CCC12 (stereo unspecified)	i	?	?	6.5µM*	i	?
CC(=O)c1cccc(Nc2c3c(nc4ccccc24)CCC3)c1	?	2.6µM*	i	5.8µM*	1.8µM*	?
COc1cccc(CNC(=O)c2cc3c(C)nc4ccccc4c3o2)c1	?	-16%	?	0%	?	-31%
Cc1noc2ncc(C(=O)c3cc(F)ccc3O)cc12	i	9%	i	-4%	i	4%
N#C/C(=C\c1ccc(N2CCOCC2)o1)c1ccccc1	i	4.5µM*	?	?	i	187%
CC[C@@H](C)[C@H](N)C(=O)NC[C@H]1O[C@@H](n2cnc3c(N)ncnc32)[C@H](O)[C@@H]1O	i	1%	?	-2%	i	-1%
Cc1ccccc1N1CCN(CCC(=O)Nc2ccc(F)cc2)CC1	i	-2%	18µM*	0%	?	/
CC1(C)OC2OC(C(=O)N/N=C/c3cc(Br)ccc3O)C3OC(C)(C)OC3C2O1 (stereo unspecified)	i	?	9.2µM*	-19%	i	?
CSCCC(NS(=O)(=O)c1ccc(C)cc1)C(=O)NNC(=O)c1csc(N2CCOCC2)n1 (stereo unspecified)	i	-12%	i	8%	i	6%
Cc1cc([N+](=O)[O-])nn1CCCC(=O)Nc1cc(Oc2ccc(F)cc2)cc([N+](=O)[O-])c1	i	15%	5.8µM*	12%	i	6%
CCN1CCN(c2cc(C(C)(C)C)nc3c(-c4ccccc4)c(C)nn23)CC1	?	13µM*	i	?	i	5%
CCOc1ccc(N(C)S(=O)(=O)c2cc(-c3cc(C)no3)ccc2C(C)C)cc1	i	-6%	i	5%	?	-11%
CNS(=O)(=O)c1cccc(C(=O)OCC(=O)c2c(N)n(C)c(=O)n(C)c2=O)c1	i	8%	i	1%	i	14%
CC1CCN(S(=O)(=O)c2cc(Cl)ccc2Br)CC1	i	-3%	i	-7%	i	-1%
O=C(c1cc(-c2ccc(Cl)cc2)on1)N1CCCC1	?	5%	i	18%	i	?
CCOC(=O)c1c(CC(C)C)csc1NC=O	i	-11%	4.6µM*	-11%	16µM*	-3%
C(=N\Nc1nc2ccccc2[nH]1)/c1cccc2nccnc12	i	?	?	?	?	?
C#CCn1cc(/C=N/Nc2nc3ccccc3[nH]2)c2ccccc21	i	?	i	16µM*	i	17%
CS(=O)(=O)c1nc(-c2ccc(F)cc2)cc(C(F)(F)F)n1	?	8.2µM*	?	21µM*	?	?
COc1ccc(C2c3ccc(O)cc3Oc3ncn(Cc4ccco4)c(=N)c32)cc1OC (stereo unspecified)	i	?	i	?	i	-1%
COC(=O)[C@]12CCCCC=C1N(CCc1ccc(OC)c(OC)c1)C(=O)[C@H](CC(=O)NCCC(C)C)C2	/	-13%	?	-14%	i	/
COc1ccc(C(CNC(=O)c2ccc(OCc3c(C)noc3C)cc2)N2CCCC2)cc1 (stereo unspecified)	i	2%	1.5µM*	2%	?	-10%
COc1ccc2nc(N/C(N)=N/C(=S)Nc3ccccc3)nc(C)c2c1	i	0%	9.2µM*	-7%	?	-19%
CCC1CN(CCNC(=O)c2cccc(C(=O)OC)c2)Cc2cc(OC)ccc2O1 (stereo unspecified)	i	/	/	/	/	/
C=CCNc1nc(Cl)nc(Nc2ccc(OC)cc2)n1	i	-27%	13µM*	?	i	4%
SMILES	ATXN viability	HT1080 IDH1KD tx	KB-V1 MDR tox	HT1080-NT tox	KB-3-1 cytotox	ATXN2 expr inh
Cc1nc(Nc2nc3ccccc3o2)nc2c1CCCC2	/	/	i	/	i	/
Cc1ccc(-n2c(Cc3cccs3)nnc2SCC(=O)Nc2ccc(F)c(F)c2)cc1	i	11µM*	i	-11%[9.24 µM]	i	-10%
CC(C)(C)c1ccc(C(=O)CCCCl)cc1	i	/	/	/	/	59%
Cc1cccc(N2CCN(C(=O)Cn3c(C)c4cnn(-c5ccccc5)c(=O)c4c3C)CC2)c1C	?	/	i	/	?	?
CC(=O)Nc1ccc(C(=O)Nc2ccc(-c3nc4ccccc4[nH]3)cc2)cc1	/	/	?	/	i	/
COc1cccc(-c2cc(NC=O)c3ncc(-c4cc(OC)c(OC)c(OC)c4)n3c2)c1	?	?	2.1µM*	?	1µM*	-29%
CN(Cc1ccccc1)C(=S)Nc1ccc(OC(F)F)cc1	i	10%	15µM*	13%	i	27%
CCOc1ccc(Nc2nc3c(c(=O)[nH]2)CCC3)cc1	i	4%	?	?	i	?
O=C(NN1CCOCC1)c1cc(-c2cccc(Cl)c2)nc2ccccc12	i	-11%	12µM*	4%	i	-13%
Cc1nc([N+](=O)[O-])c(Br)n1CC(=O)c1ccc2ccccc2c1	32µM*	?	i	16µM*	i	?
CCN(CC)c1ccc(NC(=O)CCCCCN2C(=O)c3ccccc3C2=O)cc1	i	-11%	4.6µM*	-6%	i	-1%
CCOC(=O)c1ccccc1NC(=O)CN1CCCN(Cc2cccc(Cl)c2)S1(=O)=O	/	/	i	/	i	/
Cc1ccc(O)c(Nc2c3ccccc3nc3ccccc23)c1	/	16µM*	i	23µM*	i	-37%
Cc1ccc(NS(=O)(=O)c2cc(-c3n[nH]c(=O)c4ccccc34)ccc2C)cc1	?	15µM*	21µM*	18µM*	12µM*	-9%
CCCn1c(CC)nc([N+](=O)[O-])c1Sc1ncn[nH]1	i	-10%	i	-13%	i	/

Source: PubChem BioAssay (National Center for Advancing Translational Sciences (NCATS))
